# Assay results reported in the supplement of paper PMC10849652.
# The full data set covers some 7,900 targets. This sample favours those with a hit. About 0.6% of all pairs of compound and target were hits. A number with no mark means an inactive call.
# Legend:
# Experiment in all cases: log2 fold change, soluble protein after heating vs DMSO (PISA); higher = thermal stabilisation; K562 cells, 10 uM, 30 min; active = over 0.2 and 3.5 SD of the protein, either way, in both replicates (recomputed)
# [1] = compound: C1=CC=C(C=C1)[C@H](COC2=CC3=C(C=C2)NC(=O)N3)NC(=O)C4=CC=CN(C4=O)CC5=CC(=C(C=C5)F)F
# In short: (§1)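 K562 cells at 2×10^6 cells/mL were exposed to 10 μM compound for 30 min, then aliquots were heated for 3 min across 48°C-58°C, pooled, and extracted in PBS containing 0.5% NP-40 at 4°C. The supernatant after 21,000xg for 90 min was taken as soluble protein and measured by TMTpro 16plex LC-MS/MS with channel sums equalised. Thermal stability is reported relative to control samples, with values from duplicates. Fold changes are given on a log2 scale.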
# [2] = compound: CC1=C(SC2=C1C(=N[C@H](C3=NN=C(N32)C)CC(=O)N)C4=CC=C(C=C4)Cl)C
# In short: as §1
# [3] = compound: CC1=C2C(=CC=C1)N=C(N(C2=O)C3=CC=CC=C3C)CN4C=NC5=C(N=CN=C54)N
# In short: as §1
# [4] = compound: Cc1sc2c(c1C)C(c1ccc(Cl)cc1)=N[C@@H](CC(=O)OC(C)(C)C)c1nnc(C)n1-2
# In short: as §1
# [5] = compound: c1ccc([C@@H]2C[C@H]2NC2CCNCC2)cc1
# In short: as §1
# Sequence of UniProt Q9NV70 (Q9NV70 whole entry, looked up): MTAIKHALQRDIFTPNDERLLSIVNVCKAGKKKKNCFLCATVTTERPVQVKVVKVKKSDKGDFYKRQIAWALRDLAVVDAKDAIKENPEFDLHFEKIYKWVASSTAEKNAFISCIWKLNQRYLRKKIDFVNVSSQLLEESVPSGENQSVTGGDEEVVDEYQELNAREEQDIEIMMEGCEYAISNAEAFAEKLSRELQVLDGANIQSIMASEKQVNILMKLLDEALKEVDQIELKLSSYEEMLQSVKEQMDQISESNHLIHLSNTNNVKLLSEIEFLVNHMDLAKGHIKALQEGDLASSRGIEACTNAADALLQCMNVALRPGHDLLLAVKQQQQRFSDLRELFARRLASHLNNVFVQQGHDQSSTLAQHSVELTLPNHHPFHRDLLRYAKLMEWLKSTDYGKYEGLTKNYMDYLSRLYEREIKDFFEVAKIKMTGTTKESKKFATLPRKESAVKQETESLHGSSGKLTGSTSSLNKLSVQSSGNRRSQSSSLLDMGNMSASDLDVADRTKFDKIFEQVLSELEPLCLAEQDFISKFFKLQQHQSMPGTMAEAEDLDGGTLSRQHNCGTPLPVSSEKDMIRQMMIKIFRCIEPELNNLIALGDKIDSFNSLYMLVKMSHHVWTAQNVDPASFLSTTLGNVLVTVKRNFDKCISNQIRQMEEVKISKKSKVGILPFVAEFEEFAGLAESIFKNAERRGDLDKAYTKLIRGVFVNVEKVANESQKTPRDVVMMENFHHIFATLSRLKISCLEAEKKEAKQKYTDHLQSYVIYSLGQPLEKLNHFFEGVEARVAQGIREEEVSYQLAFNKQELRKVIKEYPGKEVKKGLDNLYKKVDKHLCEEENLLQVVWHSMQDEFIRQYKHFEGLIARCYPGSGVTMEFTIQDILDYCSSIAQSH
# Sequence of UniProt P50402 (P50402 whole entry, looked up): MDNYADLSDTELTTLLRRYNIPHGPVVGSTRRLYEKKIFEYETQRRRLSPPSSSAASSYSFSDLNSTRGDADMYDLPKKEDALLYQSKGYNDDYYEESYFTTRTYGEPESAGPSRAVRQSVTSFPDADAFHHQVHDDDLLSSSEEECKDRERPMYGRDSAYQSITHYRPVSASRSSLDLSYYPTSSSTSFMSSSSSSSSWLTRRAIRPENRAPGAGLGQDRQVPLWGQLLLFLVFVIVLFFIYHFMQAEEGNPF
# Sequence of UniProt Q9NRY5 (Q9NRY5 whole entry, looked up): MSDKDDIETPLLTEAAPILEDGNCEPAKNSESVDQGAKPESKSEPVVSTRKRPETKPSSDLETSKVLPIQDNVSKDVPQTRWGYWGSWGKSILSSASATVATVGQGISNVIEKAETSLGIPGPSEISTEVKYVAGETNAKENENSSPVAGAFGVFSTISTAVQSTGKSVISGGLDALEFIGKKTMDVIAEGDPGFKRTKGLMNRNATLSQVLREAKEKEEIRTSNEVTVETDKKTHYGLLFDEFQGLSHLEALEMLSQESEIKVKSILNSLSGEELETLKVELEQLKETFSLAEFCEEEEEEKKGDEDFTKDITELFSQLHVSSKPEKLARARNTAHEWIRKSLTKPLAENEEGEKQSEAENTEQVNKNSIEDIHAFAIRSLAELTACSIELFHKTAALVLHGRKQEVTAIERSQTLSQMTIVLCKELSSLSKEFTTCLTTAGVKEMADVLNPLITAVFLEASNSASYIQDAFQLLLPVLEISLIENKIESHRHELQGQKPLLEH
# Sequence of UniProt O75822 (O75822 whole entry, looked up): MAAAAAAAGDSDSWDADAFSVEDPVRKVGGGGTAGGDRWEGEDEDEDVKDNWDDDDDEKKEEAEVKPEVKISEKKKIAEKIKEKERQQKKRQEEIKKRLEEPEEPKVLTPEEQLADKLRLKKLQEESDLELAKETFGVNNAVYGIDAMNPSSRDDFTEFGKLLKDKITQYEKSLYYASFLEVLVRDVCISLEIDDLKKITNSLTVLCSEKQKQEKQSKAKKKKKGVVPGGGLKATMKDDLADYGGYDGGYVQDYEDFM
# Sequence of UniProt Q15392 (Q15392 whole entry, looked up): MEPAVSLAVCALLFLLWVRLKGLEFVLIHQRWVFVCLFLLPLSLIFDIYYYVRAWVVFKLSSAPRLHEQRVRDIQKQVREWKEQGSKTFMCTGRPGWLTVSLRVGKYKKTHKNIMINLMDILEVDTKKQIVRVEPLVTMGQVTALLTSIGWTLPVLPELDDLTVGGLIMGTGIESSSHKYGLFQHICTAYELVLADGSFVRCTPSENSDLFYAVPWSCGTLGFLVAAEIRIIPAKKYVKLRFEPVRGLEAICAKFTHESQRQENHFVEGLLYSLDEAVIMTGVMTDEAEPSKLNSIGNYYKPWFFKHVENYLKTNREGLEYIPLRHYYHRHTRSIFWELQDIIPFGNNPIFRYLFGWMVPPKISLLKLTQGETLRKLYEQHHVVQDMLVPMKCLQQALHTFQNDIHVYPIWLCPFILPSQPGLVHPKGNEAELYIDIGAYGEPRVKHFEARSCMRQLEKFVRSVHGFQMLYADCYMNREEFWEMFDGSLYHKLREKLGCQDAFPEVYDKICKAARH
# Sequence of UniProt Q7Z2Z2 (Q7Z2Z2 whole entry, looked up): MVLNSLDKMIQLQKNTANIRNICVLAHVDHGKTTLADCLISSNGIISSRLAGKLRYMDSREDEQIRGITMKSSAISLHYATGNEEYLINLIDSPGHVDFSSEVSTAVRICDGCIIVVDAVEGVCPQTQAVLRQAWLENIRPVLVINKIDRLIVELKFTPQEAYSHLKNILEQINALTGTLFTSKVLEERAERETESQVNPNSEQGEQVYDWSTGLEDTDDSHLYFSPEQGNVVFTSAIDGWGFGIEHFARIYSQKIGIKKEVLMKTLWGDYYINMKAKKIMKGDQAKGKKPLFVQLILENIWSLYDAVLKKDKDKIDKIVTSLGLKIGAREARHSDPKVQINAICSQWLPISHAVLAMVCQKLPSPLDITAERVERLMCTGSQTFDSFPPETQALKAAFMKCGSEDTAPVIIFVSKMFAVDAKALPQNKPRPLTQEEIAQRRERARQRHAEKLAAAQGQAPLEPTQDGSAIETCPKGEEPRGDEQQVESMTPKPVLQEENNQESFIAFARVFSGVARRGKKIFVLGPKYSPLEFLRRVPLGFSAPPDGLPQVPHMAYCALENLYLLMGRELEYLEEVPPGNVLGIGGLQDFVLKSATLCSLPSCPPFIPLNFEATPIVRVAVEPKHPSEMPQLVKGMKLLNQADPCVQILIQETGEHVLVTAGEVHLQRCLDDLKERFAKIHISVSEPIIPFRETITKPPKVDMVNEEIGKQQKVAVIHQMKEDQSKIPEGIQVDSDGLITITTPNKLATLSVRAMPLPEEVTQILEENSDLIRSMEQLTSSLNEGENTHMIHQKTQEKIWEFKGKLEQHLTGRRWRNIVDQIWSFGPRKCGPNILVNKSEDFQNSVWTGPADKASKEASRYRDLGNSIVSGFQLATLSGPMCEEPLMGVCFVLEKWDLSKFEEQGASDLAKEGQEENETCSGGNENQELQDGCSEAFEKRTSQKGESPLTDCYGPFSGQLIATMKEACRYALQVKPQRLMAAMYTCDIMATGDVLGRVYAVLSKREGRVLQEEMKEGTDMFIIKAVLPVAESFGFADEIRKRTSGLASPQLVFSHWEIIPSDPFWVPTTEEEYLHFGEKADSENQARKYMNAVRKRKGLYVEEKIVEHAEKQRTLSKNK
# Sequence of UniProt P13498 (P13498 whole entry, looked up): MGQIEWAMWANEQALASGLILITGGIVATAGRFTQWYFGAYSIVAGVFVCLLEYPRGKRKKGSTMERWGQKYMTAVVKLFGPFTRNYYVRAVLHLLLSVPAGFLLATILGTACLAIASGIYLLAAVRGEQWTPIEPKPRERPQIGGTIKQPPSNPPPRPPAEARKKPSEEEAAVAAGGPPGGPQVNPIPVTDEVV
# Sequence of UniProt Q9H410 (Q9H410 whole entry, looked up): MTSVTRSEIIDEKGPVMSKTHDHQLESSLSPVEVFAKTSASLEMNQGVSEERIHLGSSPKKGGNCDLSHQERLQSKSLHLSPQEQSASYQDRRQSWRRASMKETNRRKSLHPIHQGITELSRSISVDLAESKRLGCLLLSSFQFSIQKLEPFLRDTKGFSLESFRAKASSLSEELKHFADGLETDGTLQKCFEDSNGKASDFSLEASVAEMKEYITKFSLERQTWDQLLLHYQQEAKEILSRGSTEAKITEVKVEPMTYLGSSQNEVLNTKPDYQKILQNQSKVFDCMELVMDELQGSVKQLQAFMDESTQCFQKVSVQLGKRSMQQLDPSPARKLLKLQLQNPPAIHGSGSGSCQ
# Sequence of UniProt Q9UK59 (Q9UK59 whole entry, looked up): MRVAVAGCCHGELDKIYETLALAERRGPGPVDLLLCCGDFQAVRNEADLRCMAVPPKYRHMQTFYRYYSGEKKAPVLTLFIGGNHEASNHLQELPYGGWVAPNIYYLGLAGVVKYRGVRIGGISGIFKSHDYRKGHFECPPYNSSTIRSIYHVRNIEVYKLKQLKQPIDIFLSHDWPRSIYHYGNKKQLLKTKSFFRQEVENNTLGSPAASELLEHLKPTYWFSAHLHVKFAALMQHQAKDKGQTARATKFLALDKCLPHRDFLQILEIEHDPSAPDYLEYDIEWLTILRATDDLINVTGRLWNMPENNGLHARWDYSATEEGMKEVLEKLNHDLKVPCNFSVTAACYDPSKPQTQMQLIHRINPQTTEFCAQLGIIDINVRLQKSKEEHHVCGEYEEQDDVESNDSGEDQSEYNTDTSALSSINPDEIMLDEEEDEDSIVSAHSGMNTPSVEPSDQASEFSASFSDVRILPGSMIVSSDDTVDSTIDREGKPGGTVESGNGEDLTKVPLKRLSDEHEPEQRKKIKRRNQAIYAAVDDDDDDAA
# Sequence of UniProt Q8NBA8 (Q8NBA8 whole entry, looked up): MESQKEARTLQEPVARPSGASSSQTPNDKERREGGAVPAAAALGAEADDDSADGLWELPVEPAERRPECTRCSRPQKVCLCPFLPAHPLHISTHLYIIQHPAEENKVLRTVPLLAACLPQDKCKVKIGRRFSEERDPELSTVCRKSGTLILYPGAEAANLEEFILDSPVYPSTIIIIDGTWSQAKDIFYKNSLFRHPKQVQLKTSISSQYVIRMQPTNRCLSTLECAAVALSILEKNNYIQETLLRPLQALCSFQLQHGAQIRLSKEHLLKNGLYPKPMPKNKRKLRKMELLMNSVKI
Target,log2 fold change [1],log2 fold change [2],log2 fold change [3],log2 fold change [4],log2 fold change [5]
FAAP100 (UniProt Q0VG06),-0.243,0.078,0.017,-0.073,0.067
EPHX2 (UniProt P34913),-0.015,0.091,0.052,0.143,-0.002
DCTN1 isoform 4 (UniProt Q14203),-0.052,-0.021,0.096,0.044,-0.008
DBN1 isoform 3 (UniProt Q16643),0.049,0.019,-0.027,0.044,0.004
DDB1 isoform 2 (UniProt Q16531),0.028,–,–,–,–
DCAF6 isoform 3 (UniProt Q58WW2),0.04,-0.017,0.003,0.032,0.027
DAXX (UniProt Q9UER7),0.166,0.178,0.197,0.017,-0.101
EXOC1 (UniProt Q9NV70),-0.095,0.021,0.121,0.027,-0.075
EOGT (UniProt Q5NDL2),0.013,-0.074,0.056,-0.032,0.077
DTNBP1 (UniProt Q96EV8),-0.033,0.031,0.02,0.001,0.013
EIF4E2 (UniProt O60573),-0.043,-0.01,-0.007,-0.06,0.055
DHCR24 (UniProt Q15392),0.099,-0.035,0.14,0.036,-0.012
DOLPP1 (UniProt Q86YN1),-0.028,0.02,-0.107,0.062,0.153
DTWD2 (UniProt Q8NBA8),-0.011,0.125,0.064,0.043,-0.036
DBT (UniProt P11182),-0.003,-0.004,0.012,0.062,0.007
EFL1 (UniProt Q7Z2Z2),-0.042,0.051,0.083,0.008,-0.017
DPYSL2 (UniProt Q16555),-0.012,0.072,0.093,0.01,0.014
DHRS3 (UniProt O75911),0.007,0.068,0.057,0.017,-0.024
DUS2 (UniProt Q9NX74),0.024,0.055,0.109,-0.087,-0.023
CYBA (UniProt P13498),0.007,0.034,-0.013,0.027,0.031
FAF2 (UniProt Q96CS3),0.002,0.025,0.067,-0.012,-0.017
DHPS (UniProt M0R1T2),-0.155,–,–,–,–
FAM114A2 (UniProt Q9NRY5),-0.046,0.047,0.018,0.033,0.006
ESYT1 isoform 2 (UniProt Q9BSJ8),-0.063,-0.046,0.018,0.008,-0.046
EPHX2 (UniProt E5RI53),-0.024,–,–,–,–
ELOC (UniProt Q15369),0.024,0.151,0.132,-0.066,-0.07
DNAH10 (UniProt Q8IVF4),0.09,0.103,0.062,-0.131,0.031
EMD (UniProt P50402),0.016,0.022,0.059,0.058,0.031

Target,log2 fold change [1],log2 fold change [2],log2 fold change [3],log2 fold change [4],log2 fold change [5]
ERCC2 (UniProt P18074),0,-0.025,-0.044,-0.104,0.05
"FADS1, A0A0A0MR51",-0.051,0.026,0.026,-0.005,-0.038
DHX36 (UniProt Q9H2U1),0.037,-0.087,-0.094,0.091,0.015
EEF1AKNMT (UniProt Q8N6R0),-0.146,0.049,0.121,0.028,-0.063
EIF3J (UniProt O75822),-0.034,0.025,-0.004,-0.041,-0.035
DPP8 (UniProt Q6V1X1),-0.112,0.029,0.145,-0.033,0.005
DMAC1 (UniProt Q96GE9),0.058,-0.041,0.05,-0.085,0.023
EXOSC10 (UniProt Q01780),0.162,0.184,0.284,0.03,-0.041
DUS3L (UniProt Q96G46),0.073,0.04,-0.057,-0.007,0.007
ETNK1 (UniProt Q9HBU6),0,0.044,0.071,-0.092,0.022
FAM118A (UniProt Q9NWS6),-0.079,0.05,-0.102,-0.021,0.003
DNAJC24 (UniProt Q6P3W2),0.05,0.072,0.025,-0.002,0.054
DSN1 (UniProt Q9H410),0.02,0.016,0.059,0.045,-0.054
EXOC5 (UniProt O00471),-0.069,-0.006,0.07,0.066,-0.018
DCUN1D1 (UniProt Q96GG9),-0.011,0.064,0.073,-0.033,0.003
DTYMK (UniProt P23919),-0.064,0.082,-0.02,-0.003,-0.014
F5 (UniProt P12259),-0.025,-0.091,0.003,0.077,0.014
DBR1 (UniProt Q9UK59),0.023,0,0,0.017,0.057
DNAH11 (UniProt Q96DT5),0.047,-0.387,0.089,-0.021,0.092
CTSC (UniProt P53634),0.018,-0.012,-0.039,-0.01,0.056
CTNNB1 (UniProt P35222),-0.039,0.101,0.312,-0.062,-0.149
EIF4G1 isoform 8 (UniProt Q04637),-0.074,-0.016,-0.036,0.135,-0.002
ESS2 (UniProt Q96DF8),0.04,-0.06,-0.096,0.018,0.075
DDOST (UniProt P39656),0.018,-0.009,-0.078,-0.022,0
FAM160B1 (UniProt Q5W0V3),-0.005,0.026,-0.01,-0.022,-0.041
EXTL2 (UniProt Q9UBQ6),0.028,0.106,0.003,0.316 (active),-0.211
EZH2 isoform 2 (UniProt Q15910),0.023,-0.056,-0.14,0.016,-0.034
